Screening results from PubChem BioAssay.
Only some compounds are listed: those with a hit (about 4.5% of all), similar ones and a draw of the others.
GRK2 inh – human GRK2 inhibition via aptamer displacement; P25098; bead flow cytometry, FAM-aptamer displacement from GRK2; inhibition of aptamer binding, % at 10 µM; hit rate 0.59% among 330,000;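 active means inhibition of aptamer binding above 40%, roughly 3 SD of noise, on plates passing a quality check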;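 further: median bead fluorescence of bound FAM aptamer so fluorescent compounds give negative values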
ALR H2O2 inh – human ALR oxidase inhibition via reduced H2O2 | purified ALR, DTT oxidation, H2O2 HRP-luminol luminescence | inhibition, % (concentration not given with the values) | hit rate 3.8% among 290,000 | AID 485317;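 active means mean replicate inhibition above about 79%, with every replicate also reaching it, limit read from the data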
Target sequence (P55789 whole entry, looked up): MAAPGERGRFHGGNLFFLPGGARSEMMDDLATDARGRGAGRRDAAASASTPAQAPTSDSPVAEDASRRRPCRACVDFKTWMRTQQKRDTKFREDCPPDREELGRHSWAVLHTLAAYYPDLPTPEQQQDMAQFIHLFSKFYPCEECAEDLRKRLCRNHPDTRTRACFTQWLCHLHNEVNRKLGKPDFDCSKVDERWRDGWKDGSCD
Rce1 inhib – yeast Ras-converting enzyme inhibition | calls only | AID 2563 | Q03530 | hit rate 0.27% among 290,000 | yeast membranes, quenched prenylated peptide cleavage fluorescence;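 active means fall in fluorescence gain of 50% or more versus controls, with final raw signal at or below 3038400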;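 further: plate controls were neutral control wells for no effect and wells lacking membranes for full effect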
Target sequence (Q03530 whole entry, looked up): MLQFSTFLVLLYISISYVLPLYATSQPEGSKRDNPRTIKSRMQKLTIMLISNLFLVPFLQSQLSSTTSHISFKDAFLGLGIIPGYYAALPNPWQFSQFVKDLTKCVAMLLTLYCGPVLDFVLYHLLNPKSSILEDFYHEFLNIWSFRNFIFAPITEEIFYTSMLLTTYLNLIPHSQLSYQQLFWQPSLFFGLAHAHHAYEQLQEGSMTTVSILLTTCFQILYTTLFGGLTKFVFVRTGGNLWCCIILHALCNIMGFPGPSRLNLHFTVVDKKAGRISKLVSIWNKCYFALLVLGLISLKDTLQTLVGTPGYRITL
Rtt109 HAT inh – inhibitors of Candida albicans Rtt109/Vps75 histone acetyltransferase; Q5AAJ8; purified Rtt109/Vps75, ThioGlo CoA-SH fluorescence, 4 h; inhibition, % at 34.9 µM; hit rate 0.16% among 330,000; AID 540336;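 active means inhibition of at least 50% in every replicate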
HDAC3 inhib – blocks human histone deacetylase 3; recombinant HDAC3, fluorogenic peptide/trypsin coupled, fluorescence; inhibition, % at 8.3 µM; hit rate 0.15% among 320,000; in the data active means inhibition above about 26%, passing the limit was not always enough
Efflux pump mplx – inhibitors of Candida antifungal efflux pumps expressed in yeast; hit rate 0.44% among 330,000; S. cerevisiae Candida pump triplex, Nile Red efflux; inhibition, % at 10 µM;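 active means plate passing quality check with inhibition over a set limit, or well fluorescence over plate mean plus 4 SD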;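 further: Nile Red retained in pooled yeast measured as flow cytometry median fluorescence; 0% = buffer negative control and 100% = Enniatin B positive control; higher means more Nile Red kept so more efflux inhibition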
GRK2 inh confirm – human GRK2 inhibition confirmation, cherry pick 1; shares compounds with GRK2 inh; bead-bound GRK2, FAM-aptamer displacement, flow cytometry; aptamer displacement, % at 10 µM; hit rate 4% among 2,000;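 active means aptamer displacement above 40%, near three times the noise of non-fluorescent compounds, on plates passing quality checks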;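 further: negative values mostly reflect intrinsic compound fluorescence rather than true enhancement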
Aptamer quench 1 – quenches fluorescent RNA aptamer, GRK2 hit artifact. AID 504521. fluorescence change (kMESF span), kMESF (test concentration not listed). Fluorescent RNA aptamer beads, quenching, flow cytometry; hits give high values. shares compounds with GRK2 inh. 110 tested, under 10 active;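 active means compounds whose bead fluorescence drops by more than 37 kMESF across the dose range, marking them as dye quenchers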
Aptamer quench SP – counter-screen for GRK2 aptamer inhibitors: fluorescent aptamer quenchers. Carboxyfluorescein RNA aptamer on beads, flow cytometry quenching; hits give low values. shares compounds with GRK2 inh. 2,000 tested, under 10 active. fluorescence response (% of DMSO), % at 10 µM;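 active means compounds that quench the bead-bound fluorescent RNA probe, cutting fluorescence to under half of the solvent control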;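 further: counterscreen run without GRK2 so only probe quenching by compound is measured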
GRK2 confirm 2 – confirmation of human GRK2 inhibitors binding RNA aptamer site | shares compounds with GRK2 inh | bead-bound GRK2, FAM-aptamer displacement, flow cytometry | inhibition of aptamer binding, % at 10 µM | 360 tested, under 10 active | AID 504782;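 active means inhibition of aptamer binding above 40%, about triple the noise seen with nonglowing compounds, on plates passing quality control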;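 further: negative values mostly come from compounds that fluoresce themselves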
FAM quench SP – aptamer fluorescence quenching in GRK2 counter-screen; AID 588494; fluorescence response vs DMSO, % at 10 µM; 360 tested, under 10 active; shares compounds with GRK2 inh; carboxyfluorescein RNA aptamer beads, flow cytometry quenching; hits give low values;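 active means response vs DMSO under 50%, meaning signal dropped by over half, treated as fluorescence quencher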;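 further: labelled aptamer on streptavidin beads without GRK2 as a quench counter-screen; 100% = bead fluorescence of DMSO wells and lower means quenching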
FAM quench PS1 – counter-screen for GRK2 aptamer binding inhibitors: aptamer fluorescence quenching; shares compounds with GRK2 inh; fluorescence ratio to DMSO, % at 11.1 µM; Bead-bound FAM RNA aptamer fluorescence quenching, flow cytometry; hits give low values; 35 tested, under 10 active;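 active means compounds that dim the fluorescent label, raw bead signal shifting by over 33 units between lowest and highest dose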
Starred values were filed as active, the others as inactive; i = inactive; . = not tested or not shown.

SMILES | GRK2 inh | ALR H2O2 inh | Rce1 inhib | Rtt109 HAT inh | HDAC3 inhib | Efflux pump mplx | GRK2 inh confirm | Aptamer quench SP | others
CN1CCN(C(=O)c2cccn(Cc3c(Cl)cccc3Cl)c2=O)CC1 | 0 | 2 | i | -1 | 0 | 0 | . | .
CCc1ccc(NC(=S)NC(=O)CC(C)C)cc1 | 69* | -7 | i | -1 | 2 | 0 | 0 | 102
COc1ccc(S(=O)(=O)CCC(=O)Nc2cc(C)ccc2OC)cc1 | 0 | -3 | i | -3 | -1 | 0 | . | . | GRK2 confirm 2=-29;FAM quench SP=104
CCCC1OC(c2ccco2)OCC1CC (centres undefined) | . | . | . | 10 | . | . | . | .
O=C(CCCCCCCC(=O)N1CCCC1)N1CCCC1 | . | . | . | 7 | . | . | . | .
COc1cc(C(=O)NCC(=O)Nc2c(C)cccc2C)ccc1OCC(=O)N1CCOCC1 | 0 | 3 | . | -2 | 2 | 0 | . | .
Cc1cc(C)nc(/N=C2\NC(=O)CC(C(=O)O)N2CCc2c[nH]c3ccccc23)n1 (centres undefined) | 60* | . | i | -16 | 0 | 0 | -1 | 102
CCCCNC(=O)CNC(=O)c1nn(-c2ccc(OC)c(Cl)c2)c(=O)c2ccccc12 | 0 | . | i | 6 | 0 | 0 | 4 | 101
O=C(CN1CCc2ccccc21)NC(=O)NCc1ccccc1 | 42* | -5 | i | -7 | 8 | 0 | 70* | 101 | Aptamer quench 1=11;FAM quench PS1=101
Cc1ccccc1NC(=O)CCCCCN1C(=O)[C@@H]2Cc3ccccc3CN2C1=O | 2 | 1 | i | -5 | -3 | 0 | . | .
Cc1nnc(NC(=O)c2ccc(Br)o2)s1 | 85* | -11 | i | 3 | 3 | 0 | -2 | 105
Cc1ccn2cc(-c3ccc(Br)cc3)nc2c1 | 0 | . | i | 26 | -7 | 0 | . | .
CC(C)c1nnc(NC(=O)C2CCCN(C(=O)Nc3ccc(F)cc3)C2)s1 (centres undefined) | 0 | 0 | i | -11 | -1 | 0 | 2 | 98
Oc1cccc(/C=N/Nc2cc(N3CCOCC3)nc(N3CCOCC3)n2)c1 | 0 | 73 | i | 11 | 12 | 0 | . | .
Cc1noc(C)c1COc1ccc(C(=O)NNC(=O)c2ccccc2)cc1 | 100* | -1 | i | -6 | . | 0 | 1 | 107
COc1ccccc1CNC(=O)CCNC(=O)c1ccco1 | . | . | . | 18 | . | . | . | .
Cc1cc(C)n(CCNS(=O)(=O)c2ccccc2)n1 | 1 | 0 | i | -9 | 4 | 0 | . | .
CSc1cccc(NC(=S)N2CCC(N(C)C3CCCC3)CC2)c1 | 0 | -3 | i | -8 | -3 | 0 | . | .
CCCC(=O)Nc1ccc2c(c1)nc(CCNC(=O)c1ccccc1)n2C | 0 | -11 | i | -4 | -7 | 0 | 1 | 97
O=C(O)CSc1nnc2c(n1)[nH]c1ccccc12 | 0 | -3 | . | 5 | 4 | 0 | . | .
Cc1nn(-c2ccccc2)nc1CNC(=O)C1CCC1 | 3 | -9 | i | 3 | 1 | 0 | . | .
Cc1ccc(-c2cc(=O)c3ccccc3[nH]2)cc1 | 0 | 5 | i | -2 | 9 | 0 | . | .
